Assay [1] in a line: qHTS assay to identify small molecule agonists of the hypoxia (HIF-1) signaling pathway - cell viability counter screen (AID 1224844; calls by dose curve; also: nearly all actives have a fitted effect of over 50% in size; also: potency is read from the fitted curve at half-maximal effect). In outline: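 ME-180 HRE-bla cells, 2,000/well, 0.5% dialyzed FBS; 5 hr settle, 17 hr compound at 37C/5% CO2; CCF4-AM reporter read first, then CellTiter-Glo luminescence after 30 min RT.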
(In general: qHTS replaces the single test concentration by a dilution series.)

A short description of assay [2]: qHTS assay to identify small molecule agonists of H2AX (AID 1224845; active = well fitted activation curve with a large enough effect in the signal ratio in the repeat runs, not every such curve was filed as active; the % refers to the signal ratio). In outline:
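Phospho-H2AX Ser139 measured by HTRF (ex 320 nm; em 665 and 620 nm) after 24 hr antibody incubation. Compounds, 15 concentrations, 0.76% DMSO, were applied to CHO-K1 cells for 3hr at 37C before lysis.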

A short description of assay [3]: qHTS assay to identify small molecule agonists of the hypoxia (HIF-1) signaling pathway (AID 1224846; active = well fitted activation curve with a large enough effect in the signal ratio in the repeat runs, not every such curve was filed as active; the % refers to the signal ratio). In outline: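 Cell line: CellSensor HRE-bla ME-180; 2,000 cells/well; 0.5% dialyzed FBS; 5 h preincubation; DMSO compound pin transfer; 17 h, 37C, 5% CO2; CCF4-AM added; bla FRET signal scored for activation.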
Assay [4] is described as follows: qHTS assay to identify small molecule agonists of H2AX - cell viability counter screen (AID 1224847; calls by dose curve; also: nearly all actives have a fitted effect of over 30% in size; also: potency is read from the fitted curve at half-maximal effect). In outline:
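Compounds tested at 15 concentrations were incubated 3 hr at 37C with wild-type CHO-K1 cells; cellular ATP-based luminescence (CellTiter-Glo) indicated viability.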

Assay [5] can be described thus: qHTS assay to identify small molecule antagonists of the estrogen related receptor (ERR) signaling pathway from Tox21 library (AID 1224848). Also: nearly all actives have a fitted effect of over 50% in size. Also: potency is read from the fitted curve at half-maximal effect. Put shortly:
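Reading was by luminescence 30 min after ONE-Glo addition. Before that, ERR cells at 2,000 per well had rested 6 h at 37 C/5% CO2 and then received pin-tooled compounds in DMSO for 18 h at 37 C.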

Assay [6] in a line: qHTS assay to identify small molecule agonists of the estrogen related receptor (ERR) signaling pathway from Tox21 library (AID 1224849; calls by dose curve; also: nearly all actives have a fitted effect of over 15% in size). Conditions: ERR reporter cell line, ONE-Glo luciferase, 18 h. In outline: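 ERR cells, 6 h pre-incubation 37 C/5% CO2; cpd in DMSO pinned; 18 h 37 C; ONE-Glo added, 30 min RT; luminescence read. Agonist mode, qHTS.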
Assay [7] is described as follows: qHTS RealTime-Glo MT Cell Viability Assay in HepG2 cells - 24 hour (AID 1224867). Also: nearly all actives have a fitted effect of over 50% in size. Also: potency is read from the fitted curve at half-maximal effect. Put shortly: (§1)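 Compound treatment began 5 h after plating HepG2 cells (600/well) with NanoLuc luciferase and prosubstrate. Plates stayed at 37 C for 40 h; luminescence was captured at six time points, 0 h through 40 h.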
A short description of assay [8]: qHTS RealTime-Glo MT Cell Viability Assay in HEK293 cells - 32 hour (AID 1224868). Also: nearly all actives have a fitted effect of over 50% in size. Also: potency is read from the fitted curve at half-maximal effect. In outline: (§2)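 Quantitative high-throughput screen of the Tox21 10K library in HEK293: cells and RealTime-Glo reagents plated together, compound added at 5 h, luminescence monitored through 40 h at 37 C.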
Assay [9] can be described thus: A CellTox Green Cytotoxicity Assay to monitor cytotoxicity in HEK293 cells - 0 hour (AID 1224869). Also: nearly all actives have a fitted effect of over 50% in size. Put shortly:
(§3)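 Nonlytic real-time cytotoxicity: HEK293 + CellTox Green reagent plated, 5 h preincubation, pintool compound addition (23 nL in DMSO), 37 C for 40 h, fluorescence measured at successive time points.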

Assay [10] in a line: qHTS RealTime-Glo MT Cell Viability Assay in HepG2 cells - 40 hour (AID 1224870). Also: nearly all actives have a fitted effect of over 50% in size. Also: potency is read from the fitted curve at half-maximal effect. Put shortly: (§4)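 Real-time viability: cells seeded at 600 per well together with NanoLuc and cell-permeant prosubstrate, compounds added after 5 h incubation. Luminescence tracked at 0, 8, 16, 24, 32 and 40 h of exposure.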
The nature of assay [11]: A CellTox Green Cytotoxicity Assay to monitor cytotoxicity in HEK293 cells - 40 hour (AID 1224871). Also: nearly all actives have a fitted effect of over 45% in size. Also: potency is read from the fitted curve at half-maximal effect. Put shortly: as §3
The nature of assay [12]: qHTS RealTime-Glo MT Cell Viability Assay in HEK293 cells - 16 hour (AID 1224872). Also: nearly all actives have a fitted effect of over 50% in size. Also: potency is read from the fitted curve at half-maximal effect. In outline:
as §2

Assay [13] in a line: qHTS RealTime-Glo MT Cell Viability Assay in HepG2 cells - 8 hour (AID 1224873). Also: nearly all actives have a fitted effect of over 55% in size. Also: potency is read from the fitted curve at half-maximal effect. Put shortly:
as §4

A short description of assay [14]: qHTS RealTime-Glo MT Cell Viability Assay in HEK293 cells - 40 hour (AID 1224874). Also: nearly all actives have a fitted effect of over 50% in size. Also: potency is read from the fitted curve at half-maximal effect. Conditions: RealTime-Glo luminescence; max response: hits give low values. Put shortly: (§5)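 Cells were seeded together with NanoLuc luciferase and a prosubstrate that viable cells reduce to a luciferase substrate. After a 5 h incubation at 37 C/5% CO2, compounds were added and luminescence was measured repeatedly during 40 h of treatment.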

Assay [15] is described as follows: A CellTox Green Cytotoxicity Assay to monitor cytotoxicity in HEK293 cells - 24 hour (AID 1224875). Also: nearly all actives have a fitted effect of over 45% in size. In outline:
as §3

Assay [16] is described as follows: A CellTox Green Cytotoxicity Assay to monitor cytotoxicity in HepG2 cells - 16 hour (AID 1224876). Also: nearly all actives have a fitted effect of over 45% in size. In outline:
(§6)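 Read-out is fluorescence of a cyanine dye excluded from live cells that stains DNA of dead HepG2 cells, with signal proportional to cytotoxicity. Plates were read at 0, 8, 16, 24, 32 and 40 h after compound addition.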

Assay [17] is described as follows: qHTS RealTime-Glo MT Cell Viability Assay in HepG2 cells - 32 hour (AID 1224877). Also: nearly all actives have a fitted effect of over 55% in size. Also: potency is read from the fitted curve at half-maximal effect. Put shortly:
as §1

A short description of assay [18]: A CellTox Green Cytotoxicity Assay to monitor cytotoxicity in HepG2 cells - 24 hour (AID 1224878). Also: nearly all actives have a fitted effect of over 45% in size. Put shortly: as §6
Assay [19] can be described thus: A CellTox Green Cytotoxicity Assay to monitor cytotoxicity in HepG2 cells - 40 hour (AID 1224879). Also: nearly all actives have a fitted effect of over 40% in size. Also: potency is read from the fitted curve at half-maximal effect. In outline: as §6
A short description of assay [20]: qHTS RealTime-Glo MT Cell Viability Assay in HEK293 cells - 0 hour (AID 1224880). Put shortly:
as §5

Where “and” joins values, the source holds several entries; their conditions need not be identical. Equal values may be shown once. A number with no mark means an inactive call. Records with an inconclusive call do not appear. Calls of active or inactive are those of the source. Unless noted, calls follow the shape of the dose curve; as a rule, active = well fitted curve in the direction sought with a large enough effect in the repeat runs; inconclusive = weak or mixed curves; inactive = no such curve, though single readings can be large; an effect the other way counts as inactive or inconclusive.
% is scaled to controls: 0 for no effect and ±100 for the full control effect.

Consider `C=C(C)C(=O)OCCCCOC(=O)C(=C)C`, for which the Potency result in assay [1], in assay [2], in assay [4], in assay [5], in assay [7] and in assay [8] was “inactive” in each case. For the same molecule, the Potency entry in [9], in assay [10], in [11], in assay [12], in [13] and in assay [15] was “inactive” each time. The Potency entry in [16], in assay [17], in assay [18] and in [19] was “inactive” each time. For the same molecule, the outcome in [3] and in assay [20] was inactive. For the same molecule, the activity change, positive = activation in assay [6] (at 92.4 µM (top of the series)) is 2.2%. Moreover, the max response in assay [14] is 5.43%.
As to `c1ccc2c(c1)sc1ccccc12`, the Potency entry in assay [1], in assay [2], in assay [4], in assay [5], in assay [7] and in assay [8] was “inactive” each time. For the same molecule, the Potency result in [9], in assay [10], in assay [12], in [13], in assay [15] and in assay [16] was “inactive” in each case. In addition, the Potency result in assay [17], in [18] and in assay [19] was “inactive” in each case. Besides, the molecule was classed as inactive in assay [3] and in assay [20]. Also, the activity change, positive = activation in assay [6] (at 42.5 µM (top of the series)) was 0.495%; in assay [6] (at 92.4 µM (top of the series)) it was -4.7%. The max response in [14] was 0.709% and -2.64%.
In the case of `CCCCNC(=O)OCC#CI`, the Potency is 48.7 µM (active) in assay [1]; 50.2 µM (active) and 101 µM (active) in assay [4]; 68.2 µM (active) in assay [5]; 7.72 µM (active) and 3.89 µM (active) in assay [7]; 24.4 µM (active) and 24.5 µM (active) in [8]; 4.87 µM (active) and 2.19 µM (active) in [10]. Further, the Potency is 54.7 µM (active) and 54.9 µM (active) in assay [11]; 19.4 µM (active) and 21.9 µM (active) in [12]; 15.4 µM (active) and 12.3 µM (active) in assay [13]; 21.8 µM (active) and 24.5 µM (active) in assay [14]; 6.14 µM (active) and 2.75 µM (active) in assay [17]; 49 µM (active) in assay [19]. Also, the Potency result in assay [2] and in assay [16] was “inactive” each time. In addition, the result in assay [3] was inactive. Besides, in assay [6] (at 92.4 µM (top of the series)), the activity change, positive = activation is -71.4% and -29.5%.
Consider `O=S(=O)(c1ccccc1)c1ccccc1`, for which the Potency result in assay [1], in assay [2], in assay [4], in [5], in assay [7] and in assay [8] was “inactive” throughout. In addition, the Potency entry in assay [9], in [10], in assay [11], in assay [12], in [15] and in assay [18] was “inactive” in each case. Also, the Potency result in [19] was “inactive”. In addition, the molecule was called inactive in [3] and in [20]. Further, the max response in assay [14] is 1.49%.
In the case of `CN(C)C(=O)Nc1cccc(OC(=O)NC(C)(C)C)c1`, the Potency entry in assay [1], in assay [2], in assay [4], in assay [7], in assay [8] and in assay [10] was “inactive” throughout. The Potency entry in assay [11], in assay [12], in assay [13], in assay [15], in assay [16] and in assay [17] was “inactive” in each case. Besides, the Potency entry in [18] and in assay [19] was “inactive” each time. For the same molecule, the molecule was classed as inactive in assay [3] and in [20]. Besides, the activity change, positive = activation in assay [6] (at 92.4 µM (top of the series)) is -15.7%. For the same molecule, the max response in [14] is -14.3%.
On to `COc1cc(CC(C)N)c(OC)cc1Br` (configuration not stated), for which the Potency entry in assay [1], in [2], in [4], in assay [5], in [7] and in assay [9] was “inactive” in each case. Further, the Potency result in assay [10], in assay [11], in assay [12] and in assay [15] was “inactive” in each case. Moreover, the molecule was classed as inactive in assay [3] and in [20]. In assay [6] (at 92.4 µM (top of the series)), the activity change, positive = activation is -12.2%.
As to `CCOP(=S)(OCC)Oc1ccc(S(C)=O)cc1` (configuration not stated), the Potency result in assay [1], in [2], in [4], in [5], in [7] and in assay [8] was “inactive” throughout. Further, the Potency entry in [9], in [10], in assay [11], in assay [12], in assay [13] and in assay [15] was “inactive” in each case. Further, the Potency result in [17], in assay [18] and in [19] was “inactive” in each case. For the same molecule, the outcome in assay [3] and in [20] was inactive. Moreover, in assay [6] (at 92.4 µM (top of the series)), the activity change, positive = activation was -5.68%. Moreover, the max response in [14] was 6.56%.

The record behind these values is PubChem BioAssay (Tox21).
